Experimental data published in PubChem BioAssay (EPA / NIEHS).
Activity calls are given as the source filed them. Rule for the calls: active = hit-call score of the fitted dose curve at least 0.9, where 1 is the maximum; inactive = score below 0.9.

How the values were obtained:
[1] = molecular target: Transcription factor E2F1 (Homo sapiens) (UniProt Q01094); test: ATG_E2F_CIS: Attagene CIS-FACTORIAL HepG2 Assay for human E2F Transcription Factor 1 (AID 2282935); conditions: HepG2 Attagene cis-reporter, E2F reporter RNA transcripts; actives raise or lower the signal
In short: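 Gain or loss of reporter transcript, fitted against DMSO, reflects E2F1-driven transcription. Transiently transfected HepG2 dosed 24 h before RNA isolation. Quantified by fluorescent RT-PCR products separated by capillary electrophoresis.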

[2] = ATG_E_Box_CIS: Attagene CIS-FACTORIAL HepG2 Assay for human Enhancer Box (E-box) (AID 2282936); conditions: HepG2 E-box cis-reporter transcription, actives raise or lower the signal
In short: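 E-box-driven reporter transcripts measured in transiently transfected HepG2 after 24 h exposure: RNA reverse-transcribed, PCR-amplified, fluorescently labelled, digested and resolved by capillary electrophoresis. Gain or loss relative to DMSO.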

[3] = ATG_EGR_CIS: Attagene CIS-FACTORIAL HepG2 Assay for human Early Growth Response 1 (EGR1) (AID 2282938); conditions: HepG2 Attagene CIS-FACTORIAL EGR reporter mRNA; actives raise or lower the signal
In short: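 HepG2 cells transiently transfected with cis-promoter-driven multiplexed reporter transcription units; reporter mRNA measured 24 h after compound dosing by RT-PCR, 6-FAM primer extension, HpaI digestion and capillary electrophoresis. Bidirectional fit versus DMSO baseline.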

[4] = ATG_ERE_CIS: Attagene CIS-FACTORIAL HepG2 Assay for Estrogen Response Element (ERE) (AID 2282940); conditions: HepG2 ERE cis-reporter, Attagene RNA transcript; actives raise or lower the signal
In short: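 After 24 h compound treatment, RNA from transfected HepG2 cells was reverse-transcribed, reporter cDNA PCR-amplified, FAM-labelled, HpaI-cut and resolved by capillary electrophoresis. ERE-driven cis reporter transcripts reflect endogenous factors; gain or loss scored against DMSO.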

[5] = ATG_Ets_CIS: Attagene CIS-FACTORIAL HepG2 Assay for human Erythroblast Transformation Specific (ETS) (AID 2282941); conditions: HepG2 ETS cis-reporter transcription, actives raise or lower the signal
In short: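 Cis-regulated reporter mRNA induction in HepG2 (transient transfection), 24 h exposure, RT-PCR plus capillary electrophoresis detection; DMSO serves as negative control and baseline.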

[6] = molecular target: Hepatocyte nuclear factor 3-beta (Homo sapiens) (UniProt Q9Y261); test: ATG_FoxA2_CIS: Attagene CIS-FACTORIAL HepG2 Assay for human Forkhead box A2 (FOXA2) (AID 2282942); conditions: HepG2 cis-reporter transcription factor activity, 24 h; actives raise or lower the signal
In short: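 HepG2 cells transiently transfected with multiple cis-regulated reporter transcription units, dosed for 24 h. Reporter mRNA measured by RT-PCR, 6-FAM labelling, HpaI digestion and capillary electrophoresis; bidirectional fitting against DMSO baseline.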

[7] = ATG_FoxO_CIS: Attagene CIS-FACTORIAL HepG2 Assay for human Forkhead box O (FoxO) (AID 2282943); conditions: HepG2 Attagene cis-reporter, FoxO element, mRNA; actives raise or lower the signal
In short: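 HepG2, transient MRTU transfection (cis element, endogenous TFs). Dose 24 h. TriZol RNA → oligo(dT) RT → PCR → 6-FAM primer extension → HpaI cut → CE. Gain/loss vs DMSO.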

[8] = ATG_GATA_CIS: Attagene CIS-FACTORIAL HepG2 Assay for human GATA Binding Protein (AID 2282944); conditions: HepG2 GATA cis-element reporter, Attagene multiplex mRNA; actives raise or lower the signal
In short: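 Reporter transcripts from a GATA cis-regulated unit, among multiplexed reporters in transfected HepG2 cells, were measured by RT-PCR with capillary electrophoresis after 24 h dosing. Induction or loss scored relative to DMSO.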

[9] = ATG_GLI_CIS: Attagene CIS-FACTORIAL HepG2 Assay for human Zinc Finger Protein GLI1 (AID 2282945); conditions: HepG2, Attagene cis-factorial reporter mRNA, GLI element; actives raise or lower the signal
In short: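 Bidirectional curve fits relative to DMSO, using reporter mRNA levels from RT-PCR plus capillary electrophoresis. Cells were HepG2 transiently carrying cis-regulated reporter constructs, harvested 24 h after dosing.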

[10] = ATG_GRE_CIS: Attagene CIS-FACTORIAL HepG2 Assay for human Glucocorticoid Response Elements (GRE) (AID 2282947); conditions: HepG2 GRE cis-reporter, Attagene multiplex mRNA; actives raise or lower the signal
In short: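 Reporter transcripts read by RT-PCR with capillary electrophoresis fluorescence after a 24 h chemical exposure of HepG2 cells transiently transfected with multiple cis-element reporter units. Gain or loss fitted against DMSO.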

[11] = ATG_ISRE_CIS: Attagene CIS-FACTORIAL HepG2 Assay for human Interferon Regulatory Factor 1 (IRF1) binding to an Interferon-Stimulated Response Element (ISRE) (AID 2282948); conditions: HepG2 ISRE cis-reporter (Attagene), mRNA transcription readout; actives raise or lower the signal
In short: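 Multiplexed mRNA reporter readout in human liver HepG2 cells: cis-element-driven reporters transfected, compound added for 24 h, transcripts amplified, fluorescently labelled and sized by capillary electrophoresis; curve fitting bidirectional against DMSO.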

[12] = ATG_M_32_CIS: Attagene CIS-FACTORIAL HepG2 Assay for M32 Transcription Factor (Internal Marker) (AID 2282949); conditions: HepG2 Attagene cis-factorial M32 reporter, mRNA; actives raise or lower the signal;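 note: background control marker of the multiplexed CIS panel rather than a real target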
In short: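 HepG2 transfectants (cis-regulated reporter transcription units) dosed 24 h. Reporter mRNA by RT-PCR plus CE, analysed as gain or loss relative to DMSO.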

[13] = ATG_M_06_CIS: Attagene CIS-FACTORIAL HepG2 Assay for M06 Transcription Factor (Internal Marker) (AID 2282950); conditions: HepG2 Attagene CIS-FACTORIAL M06 internal marker reporter; actives raise or lower the signal
In short: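 Serves as a background control readout. Transfected HepG2 exposed to compounds for 24 h, then reporter transcripts quantified by fluorescent RT-PCR and capillary electrophoresis. Both directions fitted against DMSO baseline.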

[14] = molecular target: Hypoxia-inducible factor 1-alpha (Homo sapiens) (UniProt Q16665); test: ATG_HIF1a_CIS: Attagene CIS-FACTORIAL HepG2 Assay for human Hypoxia Inducible Factor 1 (HIF1A) (AID 2282951); conditions: HepG2 Attagene cis-factorial HIF1a reporter transcription; actives raise or lower the signal
In short: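 HepG2 cells transiently transfected with multiplexed cis-promoter reporter units; reporter mRNA read 24 h after dosing by RT-PCR, 6-FAM primer-extension labelling, HpaI digestion and capillary electrophoresis. Bidirectional fit versus DMSO baseline.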

[15] = molecular target: Hepatocyte nuclear factor 6 (Homo sapiens) (UniProt Q9UBC0); test: ATG_HNF6_CIS: Attagene CIS-FACTORIAL HepG2 Assay for human Hepatocyte Nuclear Factor 6 (HNF6) (AID 2282952); conditions: HepG2 Attagene cis-factorial HNF6 reporter transcription; actives raise or lower the signal
In short: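 First, HepG2 cells were transfected with the multiplexed cis reporter library and dosed with chemical for 24 h. Next, RNA was reverse-transcribed, PCR-amplified and fluorescently labelled. Finally, HpaI-digested fragments were read by capillary electrophoresis.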

[16] = molecular target: Heat shock factor protein 1 (Homo sapiens) (UniProt Q00613); test: ATG_HSE_CIS: Attagene CIS-FACTORIAL HepG2 Assay for human Heat Shock Transcription Factor 1 (HSE) (AID 2282953); conditions: HepG2 HSE cis-reporter, Attagene RNA transcription; actives raise or lower the signal
In short: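 Endogenous transcription factor activity in transiently transfected HepG2, read as reporter mRNA by RT-PCR with fluorescent capillary electrophoresis after 24 h. Gain or loss of signal fitted versus DMSO baseline.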

[17] = ATG_MRE_CIS: Attagene CIS-FACTORIAL HepG2 Assay for human Metal Responsive Element (MRE) (AID 2282954); conditions: HepG2 MRE cis-reporter transcription, Attagene multiplex; actives raise or lower the signal
In short: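 Endogenous MRE-dependent transcription read as reporter mRNA in transiently transfected human HepG2 cells at 24 h. RNA reverse-transcribed, PCR-amplified, labelled and resolved by capillary electrophoresis; gain or loss relative to DMSO.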

[18] = ATG_M_19_CIS: Attagene CIS-FACTORIAL HepG2 Assay for M19 Transcription Factor (Internal Marker) (AID 2282939); conditions: HepG2 Attagene CIS-FACTORIAL M19 internal marker reporter; actives raise or lower the signal
In short: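 Internal marker readout, fitted in both directions against DMSO, from HepG2 cells carrying transfected cis-element reporter constructs; RT-PCR and capillary electrophoresis of reporter mRNA after 24 h exposure.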

[19] = molecular target: Bile acid receptor (Homo sapiens) (UniProt Q96RI1); test: ATG_IR1_CIS: Attagene CIS-FACTORIAL HepG2 Assay for human Nuclear Receptor Subfamily 1 Group H Member 4 (NR1H4), IR1 submotif (AID 2282946); conditions: IR1 reporter transcription, actives raise or lower the signal
In short: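 HepG2 cells transiently transfected with multiplexed cis-element reporter units read endogenous transcription factor activity. After 24 h compound exposure, reporter mRNA was quantified by RT-PCR, fluorescent labelling, HpaI digestion and capillary electrophoresis; bidirectional fitting versus DMSO baseline.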

Measured: AC50

Sequence of Hypoxia-inducible factor 1-alpha (Homo sapiens) (Q16665 whole entry, looked up): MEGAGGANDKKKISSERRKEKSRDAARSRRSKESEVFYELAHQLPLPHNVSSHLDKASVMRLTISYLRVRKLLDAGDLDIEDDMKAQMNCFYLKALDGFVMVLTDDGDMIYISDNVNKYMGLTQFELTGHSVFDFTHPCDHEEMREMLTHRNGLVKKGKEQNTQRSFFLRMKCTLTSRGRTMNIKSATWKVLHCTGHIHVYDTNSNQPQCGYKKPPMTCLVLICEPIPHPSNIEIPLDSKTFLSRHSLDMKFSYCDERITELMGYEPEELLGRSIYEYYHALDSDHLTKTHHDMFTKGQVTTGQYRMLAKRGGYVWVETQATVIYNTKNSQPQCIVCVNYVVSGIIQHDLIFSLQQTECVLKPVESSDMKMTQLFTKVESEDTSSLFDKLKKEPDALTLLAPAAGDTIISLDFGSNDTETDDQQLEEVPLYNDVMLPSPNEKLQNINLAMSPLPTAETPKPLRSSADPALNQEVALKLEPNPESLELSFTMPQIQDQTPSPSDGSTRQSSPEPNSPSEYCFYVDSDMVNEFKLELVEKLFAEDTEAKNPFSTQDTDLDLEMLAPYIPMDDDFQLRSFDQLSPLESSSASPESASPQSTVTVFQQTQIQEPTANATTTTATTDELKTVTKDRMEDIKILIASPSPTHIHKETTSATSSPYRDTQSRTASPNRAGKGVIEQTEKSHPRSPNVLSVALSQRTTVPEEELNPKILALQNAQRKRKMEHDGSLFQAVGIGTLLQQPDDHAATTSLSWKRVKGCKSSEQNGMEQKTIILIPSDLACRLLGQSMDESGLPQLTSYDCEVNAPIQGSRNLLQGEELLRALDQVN
Sequence of Hepatocyte nuclear factor 3-beta (Homo sapiens) (Q9Y261 whole entry, looked up): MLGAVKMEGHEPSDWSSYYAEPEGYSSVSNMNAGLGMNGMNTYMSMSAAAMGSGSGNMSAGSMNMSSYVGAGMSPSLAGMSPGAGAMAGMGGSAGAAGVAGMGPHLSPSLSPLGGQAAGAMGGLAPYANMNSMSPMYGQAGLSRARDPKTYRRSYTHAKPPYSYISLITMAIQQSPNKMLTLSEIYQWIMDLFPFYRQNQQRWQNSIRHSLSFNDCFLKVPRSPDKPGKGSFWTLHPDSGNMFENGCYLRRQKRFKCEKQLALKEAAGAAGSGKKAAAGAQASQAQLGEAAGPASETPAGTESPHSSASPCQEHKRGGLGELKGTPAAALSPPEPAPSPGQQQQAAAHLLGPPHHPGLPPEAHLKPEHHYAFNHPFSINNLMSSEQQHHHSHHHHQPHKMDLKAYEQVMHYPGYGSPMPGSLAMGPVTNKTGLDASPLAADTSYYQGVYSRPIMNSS
Sequence of Bile acid receptor (Homo sapiens) (Q96RI1 whole entry, looked up): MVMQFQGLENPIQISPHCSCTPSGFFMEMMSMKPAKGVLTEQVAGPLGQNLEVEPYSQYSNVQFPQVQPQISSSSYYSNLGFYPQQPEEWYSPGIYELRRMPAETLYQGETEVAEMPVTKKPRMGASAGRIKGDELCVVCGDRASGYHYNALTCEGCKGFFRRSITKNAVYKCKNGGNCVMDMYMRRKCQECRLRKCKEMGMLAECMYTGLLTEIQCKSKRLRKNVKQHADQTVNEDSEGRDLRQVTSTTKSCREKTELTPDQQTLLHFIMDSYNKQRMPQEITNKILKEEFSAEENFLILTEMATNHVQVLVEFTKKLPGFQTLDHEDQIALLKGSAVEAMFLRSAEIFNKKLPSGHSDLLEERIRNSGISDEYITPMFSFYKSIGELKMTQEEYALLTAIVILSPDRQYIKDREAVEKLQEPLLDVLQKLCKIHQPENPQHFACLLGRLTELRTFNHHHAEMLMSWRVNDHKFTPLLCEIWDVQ
Sequence of Hepatocyte nuclear factor 6 (Homo sapiens) (Q9UBC0 whole entry, looked up, the tested form may be a part): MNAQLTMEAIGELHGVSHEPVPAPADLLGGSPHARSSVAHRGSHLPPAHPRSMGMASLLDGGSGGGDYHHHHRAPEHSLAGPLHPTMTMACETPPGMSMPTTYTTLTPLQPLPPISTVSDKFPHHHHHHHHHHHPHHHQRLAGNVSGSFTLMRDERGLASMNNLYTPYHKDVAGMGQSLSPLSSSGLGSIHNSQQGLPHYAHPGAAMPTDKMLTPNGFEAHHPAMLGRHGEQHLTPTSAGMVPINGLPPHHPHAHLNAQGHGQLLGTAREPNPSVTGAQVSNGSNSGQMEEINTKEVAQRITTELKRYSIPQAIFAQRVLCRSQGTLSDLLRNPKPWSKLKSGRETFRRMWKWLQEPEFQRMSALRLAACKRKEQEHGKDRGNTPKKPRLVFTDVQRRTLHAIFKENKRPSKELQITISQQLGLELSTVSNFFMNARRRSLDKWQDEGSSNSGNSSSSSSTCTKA
Sequence of Heat shock factor protein 1 (Homo sapiens) (Q00613 whole entry, looked up): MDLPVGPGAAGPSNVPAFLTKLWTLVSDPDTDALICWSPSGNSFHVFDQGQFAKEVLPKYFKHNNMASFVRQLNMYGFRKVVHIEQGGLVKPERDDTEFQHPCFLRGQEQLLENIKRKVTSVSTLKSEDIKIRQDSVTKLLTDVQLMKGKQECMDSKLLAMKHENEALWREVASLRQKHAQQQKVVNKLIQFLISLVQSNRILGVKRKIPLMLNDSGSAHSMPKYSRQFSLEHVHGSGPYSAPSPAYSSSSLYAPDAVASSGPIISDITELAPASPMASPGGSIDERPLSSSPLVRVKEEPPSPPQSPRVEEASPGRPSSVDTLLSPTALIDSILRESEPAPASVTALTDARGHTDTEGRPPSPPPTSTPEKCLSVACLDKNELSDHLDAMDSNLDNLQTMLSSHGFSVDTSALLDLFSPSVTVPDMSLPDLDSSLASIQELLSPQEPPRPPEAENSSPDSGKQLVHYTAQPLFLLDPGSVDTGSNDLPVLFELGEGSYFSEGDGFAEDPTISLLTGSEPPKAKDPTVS
Sequence of Transcription factor E2F1 (Homo sapiens) (Q01094 whole entry, looked up): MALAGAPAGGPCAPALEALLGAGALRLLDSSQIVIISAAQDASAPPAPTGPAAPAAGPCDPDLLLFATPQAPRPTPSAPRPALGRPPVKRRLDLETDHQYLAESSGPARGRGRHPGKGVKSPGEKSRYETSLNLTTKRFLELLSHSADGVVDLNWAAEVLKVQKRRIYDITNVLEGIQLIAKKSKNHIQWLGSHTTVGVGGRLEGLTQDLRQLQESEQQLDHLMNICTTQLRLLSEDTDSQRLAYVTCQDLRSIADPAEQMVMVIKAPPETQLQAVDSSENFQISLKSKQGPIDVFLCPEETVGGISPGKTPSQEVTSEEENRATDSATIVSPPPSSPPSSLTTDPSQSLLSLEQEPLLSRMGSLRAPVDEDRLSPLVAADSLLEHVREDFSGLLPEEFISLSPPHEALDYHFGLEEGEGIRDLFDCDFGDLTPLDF

O=c1n(Cl)c(=O)n(Cl)c(=O)n1Cl
not listed: [18] | [19]
inactive: all other assays above

COC(=O)c1c(C(F)F)nc(C(F)(F)F)c(C2=NCCS2)c1CC(C)C
active: [2] 9.92 µM | [4] 13.8 µM | [8] 88.5 µM | [17] 18.5 µM
not listed: [10] | [19]
inactive: all other assays above

OC(c1ccc(Cl)cc1)(c1ccc(Cl)cc1)C(Cl)(Cl)Cl
not listed: [8] | [18]
inactive: all other assays above

CCOP(=S)(OCC)Oc1nc(Cl)n(C(C)C)n1
active: [4] 50 µM
not listed: [8] | [19]
inactive: all other assays above

Cc1cc(C)nc(Nc2ccccc2)n1
active: [3] 50 µM
not listed: [16] | [18] | [19]
inactive: all other assays above

CCN(CC)C(=O)C(C)Oc1cccc2ccccc12 (centres undefined)
active: [4] 25.2 µM | [14] 23.6 µM | [17] 7.47 µM
not listed: [8] | [10] | [18]
inactive: all other assays above

COCc1cnc(C2=NC(C)(C(C)C)C(=O)N2)c(C(=O)O)c1 (centres undefined)
not listed: [8] | [18]
inactive: all other assays above

N#Cc1c[nH]cc1-c1cccc2c1OC(F)(F)O2
active: [4] 5.84 µM | [5] 29 µM | [17] 8.67 µM
not listed: [8] | [19]
inactive: all other assays above
